In PubChem BioAssay AID2661 (Broad Institute, 2010):
The campaign covered roughly 320,000 compounds. About 240 (0.075%) were called active.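 The calls were made as follows: active = inhibition at or above 25%, using the most active replicate where run in duplicate; inactive = inhibition below 25%.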 The sample as a whole holds a higher share of actives than the screen did.

Target: Serine/threonine-protein kinase 33 (Homo sapiens) (UniProt Q9BYT3)
Experiment: STK33 phosphorylation of MBP blockers – biochemical, ADP-Glo luminescence, homogeneous, cell-free, primary screen (AID 2661)
Settings: purified STK33, MBP phosphorylation, at 10 µM, stronger effect = higher value

Sequence of Serine/threonine-protein kinase 33 (Homo sapiens) (Q9BYT3 whole entry, looked up): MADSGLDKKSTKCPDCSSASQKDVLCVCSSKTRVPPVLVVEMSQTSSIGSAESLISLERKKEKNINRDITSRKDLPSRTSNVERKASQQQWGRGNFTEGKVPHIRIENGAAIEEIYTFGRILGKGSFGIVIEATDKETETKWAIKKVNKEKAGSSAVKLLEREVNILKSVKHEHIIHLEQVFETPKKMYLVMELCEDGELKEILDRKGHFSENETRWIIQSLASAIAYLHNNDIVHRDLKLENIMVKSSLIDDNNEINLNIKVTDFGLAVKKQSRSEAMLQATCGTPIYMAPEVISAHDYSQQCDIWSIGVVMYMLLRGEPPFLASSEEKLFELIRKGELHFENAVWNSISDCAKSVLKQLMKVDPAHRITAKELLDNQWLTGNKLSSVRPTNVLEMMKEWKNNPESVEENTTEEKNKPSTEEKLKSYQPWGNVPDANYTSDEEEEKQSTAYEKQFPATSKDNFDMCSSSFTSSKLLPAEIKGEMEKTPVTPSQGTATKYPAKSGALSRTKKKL

Row | SMILES | inhibition
1 | O=C(COC(=O)c1cc(S(=O)(=O)N2CCOCC2)ccc1F)NC1CC1 | -1.08% (inactive)
2 | COc1ccccc1N(CC(=O)Nc1ccc(C)cc1Cl)S(=O)(=O)c1cccs1 | -0.284% (inactive)
3 | CC(C)(C)OC(=O)C[C@@H]1C/C=C\C[C@@H](CC(=O)N[C@@H](CO)Cc2ccccc2)C(=O)N2CCC[C@H]2COC1=O | -0.177% (inactive)
4 | O=C1N[C@@H](c2ccccc2)COC(=O)[C@H](Cc2ccc(F)cc2)C/C=C\C[C@@H]1CC(=O)N(CCO)Cc1ccccc1 | 0.44% (inactive)
5 | COc1ccc(-c2sc3ccccc3c2-c2ccc(OCCN3CCOCC3)cc2)cc1 | -0.928% (inactive)
6 | O=C1N=C(N2CCc3ccccc3C2)S/C1=C\c1ccc(O)cc1 | 11% (inactive)
7 | COc1ccc(Br)cc1CN(C)C(=O)C1CC(=O)N(C2CCCC2)C1 (stereo not drawn) | -1.57% (inactive)
8 | CCN(C(=O)CSc1cccc[n+]1[O-])c1ccccc1 | -2.46% (inactive)
9 | O=C(COC(=O)CSc1ccccc1)Nc1ccc(F)cc1F | -1.54% (inactive)
10 | CN=c1scc(-c2cc(OC)ccc2OC)n1/N=C/c1c(C)[nH]c2ccccc12 | -0.488% (inactive)
11 | Cc1ccc(S(=O)(=O)N2[C@@H](c3ccc(Br)cc3)C(C(=O)O)=C[C@H]2CC2CCCC2)cc1 | -2.01% (inactive)
12 | C[C@]12CC[C@H](O)CC1=CCC1C2CC[C@@]2(C)C1CC[C@@H]2NC(=O)CCC(=O)O (stereo partly drawn) | -0.89% (inactive)
13 | Cc1csc(=O)n1CC(=O)Nc1ccc(S(C)(=O)=O)cc1 | -0.384% (inactive)
14 | COc1ccc(-c2oc3ncn(Cc4ccco4)c(=N)c3c2-c2ccc(OC)cc2)cc1 | 0.0388% (inactive)
15 | COCC(C)n1c(SCC(=O)NC2CCCCC2C)nc2ccccc2c1=O (stereo not drawn) | 1.21% (inactive)
16 | CC1CC(=NNC(=O)C2COc3ccccc3O2)CC(C)(C)C1 (stereo not drawn) | -2.29% (inactive)
17 | COc1cc(S(=O)(=O)N2CCN(C(=O)C3CC3)CC2)ccc1NC(C)=O | 0.285% (inactive)
18 | O=C(COC(=O)c1ccc(O)cc1O)c1ccc2c(c1)OCCO2 | 1.53% (inactive)
19 | CC1(c2ccccc2)NC(=O)N(CC(=O)N2CC(=O)Nc3ccccc32)C1=O (stereo not drawn) | -2.96% (inactive)
20 | CC(=NNC(=O)c1ccc2nc[nH]c2c1)c1ccc(Br)cc1 | -0.319% (inactive)
21 | C[C@H](NS(=O)(=O)c1ccc(Cl)cc1)C(=O)OCC(=O)N1CCOCC1 | -1.2% (inactive)
22 | C[C@H](CO)N1C[C@H](C)[C@@H](CN(C)C(=O)NC2CCCCC2)Oc2ccc(NC(=O)c3ccncc3)cc2C1=O | 0.225% (inactive)
23 | COC(=O)[C@]1(Cc2ccccc2)N[C@H](CN(C)S(=O)(=O)c2ccc(F)cc2)[C@@H]2C(=O)N(Cc3ccccc3)C(=O)[C@@H]21 | 0.777% (inactive)
24 | Oc1ccc(N=Cc2c(O)ccc3ccccc23)cc1 | 57.4% (active)
25 | CN1CCN(C(=O)c2ccc(-c3ccc(Br)cc3)o2)CC1 | -1.87% (inactive)
26 | O=C(Nc1ccccc1-c1ccccc1)c1cccs1 | 4.17% (inactive)

Row | SMILES | inhibition
27 | COc1ccc(CCNC(=O)COC(=O)c2cnc(Cl)c(Cl)c2)cc1 | 0.375% (inactive)
28 | COc1cc(C(=O)NC2CCN(C)CC2)ccc1Nc1ncc2c(n1)N(C1CCC(O)CC1)CCC(=O)N2C (stereo not drawn) | 54.5% (active)
29 | Cc1ccc(C)c(S(=O)(=O)N2CCN(c3ncnc4sccc34)CC2)c1 | -3.05% (inactive)
30 | Cc1ccc(C(=O)Nc2ccc3c(c2)OCCO3)cc1S(=O)(=O)N1CCOCC1 | -0.304% (inactive)
31 | CC(=O)C(CC(=O)N1CCCC1)C(=O)Nc1ccc(Cl)cc1 (stereo not drawn) | -0.972% (inactive)
32 | C=CC[C@@H](CC(=O)N[C@H](CO)Cc1ccccc1)C(=O)N[C@H](C)COC(=O)[C@@H](CC=C)Cc1ccc(F)cc1 | -1.41% (inactive)
33 | Cc1ccc(C(=O)Nc2ccccc2-c2ccccc2)cc1S(=O)(=O)Nc1ccccc1 | -1.82% (inactive)
34 | COc1ccccc1CNC(=O)COC(=O)c1cccs1 | -1% (inactive)
35 | C[C@H]1COC(=O)[C@H](CC(=O)OC(C)(C)C)C/C=C\C[C@@H](CC(=O)N[C@H](CO)Cc2ccccc2)C(=O)N1 | 0.871% (inactive)
36 | O=C(N=C1SC2CS(=O)(=O)CC2N1c1ccccc1)c1ccccc1 (stereo not drawn) | 0.811% (inactive)
37 | Cc1ccc(C(=O)OCC(=O)N2CCCCCC2)cc1S(=O)(=O)N1CCOCC1 | -2.28% (inactive)
38 | Cc1cc(NC(=O)CSc2ncc(C(F)(F)F)cc2Cl)no1 | -0.4% (inactive)
39 | O=C(CN1C(=O)c2ccc([N+](=O)[O-])cc2C1=O)Nc1nnc(C2CC2)s1 | -0.729% (inactive)
40 | CCOC(=O)COc1cc(O)c2c(=O)cc(-c3ccccc3)oc2c1 | 1.27% (inactive)
41 | CCC(CO)Oc1cc(NC(=O)c2ccc(Cl)cc2)c2ncn(C(C)C)c2c1 (stereo not drawn) | -0.728% (inactive)
42 | CC1CCCCC1NC(=O)Cn1cnc2c1c(=O)n(C)c(=O)n2C (stereo not drawn) | 1.66% (inactive)
43 | C=CC[C@@H](CC(=O)N[C@H](CO)Cc1ccccc1)C(=O)N[C@@H](COC(=O)[C@@H](CC=C)Cc1ccc(F)cc1)Cc1c[nH]c2ccccc12 | -0.564% (inactive)
44 | CC(OC(=O)c1c(F)cccc1F)C(=O)NCCC1=CCCCC1 (stereo not drawn) | -0.382% (inactive)
45 | COc1cc(SC)ccc1C(=O)NNC(=O)C1COc2ccccc2O1 (stereo not drawn) | -1.07% (inactive)
46 | O=C1OC[C@@H]2CCCN2C(=O)[C@H](CC(=O)N(CCO)Cc2ccccc2)C/C=C\CC[C@@H]1Cc1ccc(F)cc1 | -0.762% (inactive)
47 | COc1cc(OC)cc(-c2sc3ccc(OC)cc3c2-c2ccc3cc[nH]c3c2)c1 | 1.63% (inactive)
48 | O=C(CSc1nc2ccccc2c(=O)n1-c1ccccc1F)N1CCOCC1 | -0.216% (inactive)
49 | COc1cc(OC)cc(-c2cc3ccc(F)cc3cn2)c1 | 1.46% (inactive)
50 | COc1ccc(C(=O)COC(=O)C(O)c2ccccc2)c(OC)c1 (stereo not drawn) | -0.118% (inactive)
51 | CCN(C[C@H]1N[C@@](CC)(C(=O)OC)[C@H]2C(=O)N(C)C(=O)[C@@H]12)C(=O)Nc1ccc(F)cc1 | -1.58% (inactive)
52 | O=C(COc1ccccc1F)Nc1nc(-c2ccccn2)cs1 | -1.01% (inactive)

Row | SMILES | inhibition
53 | O=C(NNS(=O)(=O)c1c(F)cc(F)c(Cl)c1F)C12CC3CC(CC(C3)C1)C2 | 0.0785% (inactive)
54 | Cc1onc(-c2c(F)cccc2Cl)c1C(=O)OCC(=O)N1C(C)CCCC1C (stereo not drawn) | -0.377% (inactive)
55 | O=C(COc1ccc(Br)cc1F)NCC1(N2CCCCC2)CCCCC1 | -1.07% (inactive)
56 | C[C@H](CO)N1C[C@H](C)[C@@H](CN(C)S(=O)(=O)c2ccc(F)cc2)Oc2ccc(NC(=O)CCC(F)(F)F)cc2C1=O | -3.43% (inactive)
57 | O=C(COC(=O)c1ccncc1)Nc1ccc2c(c1)OCO2 | 0.121% (inactive)
58 | O=C(C[C@H]1C/C=C\C[C@@H](NC(=O)OCC2c3ccccc3-c3ccccc32)C(=O)O[C@@H](c2ccccc2)CNC1=O)N[C@H](CO)Cc1ccccc1 | 0.211% (inactive)
59 | CC(=O)NC(CC(=O)Nc1ccc(S(=O)(=O)N2CCOCC2)cc1)c1ccccc1 (stereo not drawn) | 2.28% (inactive)
60 | CC(=O)c1c(C)[nH]c(C(=O)COC(=O)c2cccs2)c1C | -3.01% (inactive)
61 | CC1(C)CC[C@@]2(C(=O)O)C(C1)C1=CCC3[C@@]4(C)CC[C@H](O)C(C)(C)C4CC[C@@]3(C)[C@]1(C)C[C@H]2O (stereo partly drawn) | -0.618% (inactive)
62 | O=C1NC[C@@H](c2ccccc2)OC(=O)[C@H](Cc2ccc(F)cc2)CC/C=C/C[C@H]1CC(=O)N(CCO)Cc1ccccc1 | -2.42% (inactive)
63 | O=C(OCCN1C(=O)c2ccccc2C1=O)[C@@H]1CC(O)CN1S(=O)(=O)c1ccccc1[N+](=O)[O-] (stereo partly drawn) | -1.85% (inactive)
64 | COc1ccc(C2(c3ccc(OC)cc3)NC(=O)N(CC(=O)Nc3cc(C)on3)C2=O)cc1 | -0.176% (inactive)
65 | O=C1N=C(N2CCCC2)S/C1=C\c1cccc(Br)c1 | -0.704% (inactive)
66 | Cc1csc2nc(COC(=O)c3cccc(N(C)C)c3)cc(=O)n12 | 0.859% (inactive)
67 | CCN(C[C@H]1N[C@@](Cc2ccccc2)(C(=O)OC)[C@H]2C(=O)N(Cc3ccccc3)C(=O)[C@@H]12)C(=O)c1ccc(C)cc1 | -0.0719% (inactive)
68 | CC(C)(C)OC(=O)C[C@H]1C/C=C\C[C@@H](CC(=O)N[C@H](CO)Cc2ccccc2)C(=O)NC[C@@H](c2ccccc2)OC1=O | -0.103% (inactive)
69 | CCCCCCSc1ccc(-c2nc3ccc(Cl)cn3c2NCc2ccccc2)cc1 | -0.955% (inactive)
70 | CCn1c(=O)c([N+](=O)[O-])c(NCc2ccc3c(c2)OCO3)c2ccccc21 | 2.57% (inactive)
71 | CCOc1cc(/C=C2\SC(N3CCCCC3)=NC2=O)ccc1O | 8.65% (inactive)
72 | Cc1cccc(C(=O)OCC(=O)NC(C)C2CC3CCC2C3)c1O (stereo not drawn) | -0.0496% (inactive)
73 | CCCCCCSc1ccc([C@@H]2[C@H]3C(=O)N(CC)C(=O)[C@H]3[C@]3(C(=O)OC)CCCCN23)cc1 | 1.08% (inactive)
74 | COc1cc(N=Cc2c(O)[nH]c3ccccc23)cc(OC)c1OC | 58.4% (active)
75 | COc1ccc(S(=O)(=O)N2CCN(c3cnccn3)CC2)cc1 | 0.373% (inactive)
76 | CC1Cc2ccccc2N1S(=O)(=O)c1cccc(C(=O)OCC(=O)N2CCOCC2)c1 (stereo not drawn) | -1.13% (inactive)
77 | Cc1ccc(NS(=O)(=O)c2ccc(C(C)C)cc2)cc1S(=O)(=O)N1CCOCC1 | -3.33% (inactive)
78 | O=C(Nc1cccc(S(=O)(=O)N2CCCCC2)c1)c1cncc(Br)c1 | -0.246% (inactive)
